# Experimental data reported in PubChem BioAssay (NCI).
# The panel holds about 83,000 compounds, 20% with a hit somewhere; the sample as a whole holds those more often.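 Interpretation: 100, growth as untreated; towards 0, rising growth inhibition; 0, no net growth; 0 to -100, cell death. Compounds scoring below 10 were considered active.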 Unmarked numbers belong to inactive results. Activity calls are given as the source filed them.
# Experiments:
# Assay in all cases: NCI-60 one-dose screen, 48 h (100 = growth as untreated, 0 = no growth, -100 = all killed)
# Conditions in all cases: 10 µM
# NCI-H23 lung = system: NCI-H23 lung
# NCI-H226 lung = system: NCI-H226 lung
# NCI-H322M lung = system: NCI-H322M lung
# HOP-62 NSCLC = system: HOP-62 NSCLC
# NCI-H460 lung = system: NCI-H460 lung
# HOP-92 NSCLC = system: HOP-92 NSCLC
# NCI-H522 lung = system: NCI-H522 lung
# A549/ATCC NSCLC = system: A549/ATCC NSCLC
# 786-0 renal = system: 786-0 renal
# COLO 205 colon = system: COLO 205 colon
# DU-145 prostate = system: DU-145 prostate
# K-562 leukemia = system: K-562 leukemia
# MALME-3M melanoma = system: MALME-3M melanoma
# MDA-MB-231 breast = system: MDA-MB-231 breast
# SF-268 CNS = system: SF-268 CNS
# SF-295 CNS = system: SF-295 CNS
# SF-539 CNS = system: SF-539 CNS
# UACC-257 melanoma = system: UACC-257 melanoma
# M14 melanoma = system: M14 melanoma
# RXF 393 renal = system: RXF 393 renal
SMILES,growth (NCI-H23 lung),growth (NCI-H226 lung),growth (NCI-H322M lung) [%],growth (HOP-62 NSCLC),growth (NCI-H460 lung),growth (HOP-92 NSCLC),growth (NCI-H522 lung),growth (A549/ATCC NSCLC),growth (786-0 renal),growth (COLO 205 colon),growth (DU-145 prostate) [%],growth (K-562 leukemia),growth (MALME-3M melanoma),growth (MDA-MB-231 breast),growth (SF-268 CNS),growth (SF-295 CNS),growth (SF-539 CNS),growth (UACC-257 melanoma),growth (M14 melanoma),growth (RXF 393 renal)
COc1ccc(OC)c(-c2cc(-c3c[nH]c4ccccc34)nc(N)c2C#N)c1,-9.65% (active),14%,24.8,10% (active),-42.5% (active),-36.8% (active),-5.53% (active),21.1%,-52.3% (active),-23.2% (active),13,8.61% (active),-3.02% (active),12.8%,9.75% (active),-69.4% (active),-60.3% (active),22.4%,-8.47% (active),
CC(C)C1=C[C@@]23CC[C@@H]4[C@](C)(CCC[C@]4(C)C(=O)NCc4ccccc4)[C@H]2C[C@@H]1[C@H]1C(=O)CCC(=O)[C@H]13,59%,40.7%,93.4,94.4%,84.5%,68.9%,-12.5% (active),81.6%,87.2%,103%,98.1,55.7%,95.5%,86.5%,80.4%,83.1%,72.2%,77.6%,86.9%,
O=C(c1ccc(Cl)cc1)C1[C@H](c2ccccc2Br)[C@@H](c2ccccc2)NC12C(=O)Nc1ccc(Br)cc12 (stereo partly drawn),3.35% (active),12.5%,41.6,31.2%,2.66% (active),4.57% (active),-24.4% (active),0.826% (active),-2.24% (active),-49.6% (active),29.7,6.68% (active),50.1%,2.81% (active),32.7%,14.9%,30.2%,10.3%,27.5%,-26.1% (active)
COc1cccc(-c2ccnc(/N=C(\N)Nc3ccc(S(=O)(=O)Nc4nc(C)cc(C)n4)cc3)n2)c1,98.2%,80.3%,107,84.6%,106%,106%,91.5%,102%,101%,114%,111,92%,98%,95.9%,104%,93.7%,95.2%,111%,114%,
CC(C)(C)c1ccc(NCc2cn(-c3ccc(C(=O)O)cc3)nc2-c2ccc(C#N)cc2)cc1,8.82% (active),31.6%,41,36.2%,11.6%,-3.79% (active),57.1%,24.3%,22.8%,34.8%,36.1,14.8%,42.9%,41.9%,33.9%,19.2%,14.3%,45.5%,30.1%,
NS(=O)(=O)c1ccc(NC(=O)CSc2ccc(-c3ccc(Cl)cc3)nn2)c(Br)c1,61.1%,-5.33% (active),48.5,2.17% (active),23%,-14.4% (active),63.6%,28.5%,19.1%,69.4%,32.5,74.6%,29.2%,8.72% (active),27.9%,3.43% (active),28.4%,75.5%,85.1%,
CC(=O)NS(=O)(=O)c1ccc(NC(=O)CSC2=NC(c3ccccc3)C(C(C)=O)=C(C)N2)cc1 (stereo not drawn),97.5%,109%,105,103%,121%,134%,98.4%,98.1%,103%,126%,120,104%,103%,110%,107%,101%,107%,106%,107%,
N#Cc1c(NC(=O)c2ccc(C(F)(F)F)cc2)sc2c1CCC(=O)C2,-56.9% (active),-21.2% (active),22.3,-37.7% (active),0.648% (active),-57% (active),-57.3% (active),-41.9% (active),-8.91% (active),-95.3% (active),23.1,7.26% (active),-54.2% (active),-84.4% (active),-37.6% (active),-95.3% (active),-89.2% (active),-71.1% (active),-78.5% (active),
